PubChem BioAssay AID1851 (National Center for Advancing Translational Sciences (NCATS), 2009)
Several values for one entry are separate records, joined by “and”; a condition that tells them apart may be missing. Equal values may be shown once. In all, about 16,000 compounds went through this assay and about 4,000 (25%) were called active. About 26% were inconclusive and are not listed. Calls come from the whole dose curve; as a rule, active = well fitted curve in the direction sought with a large enough effect; inconclusive = small, poorly fitted or top-dose-only effect, or effect the other way; inactive = no such curve, though single readings can be large or run the other way. These entries were drawn from the full list.

target: Cytochrome P450 2C9 (Homo sapiens) (UniProt P11712); assay: Cytochrome panel assay with activity outcomes; settings: recombinant CYP, pro-luciferin dealkylation, luminescence, p450-cyp2c9; series mostly up to 57.1 µM; activity, negative = inhibition: at the top concentration
% is set by controls: 0 for no effect and ±100 for the full control effect.

Chain of Cytochrome P450 2C9 (Homo sapiens) (P11712 whole entry, looked up): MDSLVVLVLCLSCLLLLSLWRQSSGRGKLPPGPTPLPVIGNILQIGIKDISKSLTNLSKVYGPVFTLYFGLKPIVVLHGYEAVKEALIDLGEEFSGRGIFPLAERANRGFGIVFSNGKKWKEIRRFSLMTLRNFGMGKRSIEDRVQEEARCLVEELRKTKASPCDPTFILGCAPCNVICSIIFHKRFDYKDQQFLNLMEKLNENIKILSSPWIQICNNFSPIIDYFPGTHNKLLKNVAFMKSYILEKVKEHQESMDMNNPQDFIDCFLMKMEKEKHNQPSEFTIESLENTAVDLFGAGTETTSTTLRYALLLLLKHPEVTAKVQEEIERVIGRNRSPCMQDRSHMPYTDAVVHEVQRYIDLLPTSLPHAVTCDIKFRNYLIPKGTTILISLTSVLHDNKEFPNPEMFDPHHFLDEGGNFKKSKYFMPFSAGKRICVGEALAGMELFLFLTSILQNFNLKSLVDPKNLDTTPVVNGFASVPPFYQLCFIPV

Row | SMILES | activity, negative = inhibition | AC50
1 | CN1CC[C@@]2(CCCN(C(=O)c3ccncc3)C2)C1 | 2.79% (inactive) | 
2 | O=C(O)[C@@H](O)[C@@H](O)[C@@H]1[O][Sb][O][C@@H]1CO | 5.16% [at 11.4 µM] (inactive) | 
3 | CN(C)CCCc1c[nH]c2ccccc12 | -1.95% [at 11.4 µM] (inactive) | 
4 | CCC(=O)Nc1ccc(N2CCN(CC)CC2)c(Cl)c1 | -6.79% (inactive) | 
5 | NC(N)=Nc1ccc2[nH]c3c(c2c1)C[C@]1(O)[C@@H]2Cc4ccc(O)c5c4[C@]1(CCN2CC1CC1)[C@@H]3O5 | 0.123% (inactive) | 
6 | COc1ccc(Cc2nccc3cc(OC)c(OC)cc23)cc1OC | -20.9% [at 25.6 µM] (inactive) | 
7 | CC1(C)N=C(N)N=C(N)N1c1cccc(C(=O)Nc2ccc(S(=O)(=O)F)cc2)c1 | 14.9% [at 11.4 µM] (inactive) | 
8 | CN1C(=O)C(=Cc2ccc(N3CCCCCC3)o2)C(=O)N(C)C1=S |  | 7.94 µM (active)
9 | C=C(CC1(CNP(=O)(c2ccccc2)c2ccccc2)CC1)c1ccccc1 |  | 10 µM (active)
10 | C[C@@H](N)Cn1ccc2cc(F)c(Cl)cc21 |  | 3.98 µM (active)
11 | CC(C)(C)NC[C@H](O)c1ccccc1Cl | 11.1% (inactive) | 
12 | Oc1ccc2c3c1O[C@H]1c4[nH]c5c(c4C[C@@]4(O)[C@@H](C2)N(CC2CC2)CC[C@]314)C[C@]1(O)[C@H]2Cc3ccc(O)c4c3[C@@]1(CCN2CC1CC1)[C@@H]5O4 | -4.82% (inactive) | 
13 | C[N+]1(C)[C@@H]2CC[C@H]1CC(OC(=O)c1c[nH]c3ccccc13)C2 (stereo partly specified) | -0.446% (inactive) | 
14 | COC(=O)[C@@]1(Cc2ccc(F)cc2)[C@H]2c3cc(C(=O)N(C)C)[nH]c3C[C@H]2CN1C(=O)c1ccccc1 |  | 10 µM (active)
15 | CN1CC[C@@]2(CCCN(C(=O)Oc3ccccc3)C2)C1 | -0.577% (inactive) | 
16 | COc1cc(CCN)ccc1O | 9.44% (inactive) | 
17 | O=P(Nc1ccccc1)(Nc1ccccc1)Oc1cccc(Cl)c1 |  | 12.6 µM (active)
18 | CC(C)(C)NC[C@H](O)c1cc(Cl)c(N)c(Cl)c1 | 21% [at 25.6 µM] (inactive) | 
19 | CCCc1nc2ccccc2c(=O)n1-c1ccc(OC)cc1 |  | 25.1 µM (active)

Row | SMILES | activity, negative = inhibition | AC50
20 | N#C/C(=C\c1ccc(O)c(O)c1)C(=O)NCCCNC(=O)/C(C#N)=C/c1ccc(O)c(O)c1 | 8.74% (inactive) | 
21 | Cc1cc[c]([Sb]2[O][C@H]([C@H](O)[C@H](O)C(=O)O)[C@@H](CO)[O]2)cc1 | 14% [at 11.4 µM] (inactive) | 
22 | C[Se]C[C@@H](N)C(=O)O | 10.4% (inactive) | 
23 | CC(C)C(=O)CP(=O)(O)O | 13.2% [at 11.4 µM] (inactive) | 
24 | CC(=O)OC1=CC2=CC[C@H]3[C@H]4CCC(=O)[C@@]4(C)CC(=O)[C@]3(S)[C@]2(C)CC1 | 4.96% [at 11.4 µM] (inactive) | 
25 | CSCC[C@@H](N)P(C)(=O)O | 21.1% [at 11.4 µM] (inactive) | 
26 | C[C@H]1CC[C@@]2(NC1)O[C@@H]1C[C@H]3[C@@H]4CC[C@@H]5C[C@@H](O)CC[C@@]5(C)[C@@H]4CC[C@]3(C)[C@@H]1[C@@H]2C | -6.95% [at 25.6 µM] (inactive) | 
27 | O=C(c1ccccc1)[C@H]1[C@H](c2ccccc2[N+](=O)[O-])N1C1CCCCC1 (stereo partly specified) | -9.93% [at 11.4 µM] (inactive) | 
28 | O=c1cc(-c2ccc(O)c(O)c2)oc2cc(O)cc(O)c12 | -26.3% [at 25.6 µM] (inactive) | 
29 | CNC(=O)OCC[N+](C)(C)C | 5.87% (inactive) | 
30 | COc1cc(C=C(C#N)C#N)cc(O)c1O |  | 2.51 µM (active)
31 | O=C1C=CC(=O)c2c1ccc1c2ccc2ccccc21 |  | 1.26 µM (active)
32 | COCCCn1c(N)c(C(=O)Nc2sc3c(c2C(=O)OC)CCCC3)c2nc3ccccc3nc21 |  | 2.24 µM (active)
33 | CC[C@]1(c2cccc(O)c2)CCCCN(C)C1 | 5.89% [at 25.6 µM] (inactive) | 
34 | CC(=O)O[C@H]1CC[C@@]2(C)[C@@H](CC[C@H]3[C@H]2CC(=O)[C@@]2(C)[C@@H]3C[C@H]3CC(C)=CC(=O)[C@H]32)C1 | -10.2% [at 11.4 µM] (inactive) | 
35 | COc1ccc2c(c1)C13CCCC[C@@H]1C(C2)N(C)CC3 (stereo partly specified) | -5.05% [at 25.6 µM] (inactive) | 
36 | CN(C(=O)Cc1ccccc1)[C@H](CN1CCCC1)c1ccccc1 | -8.81% (inactive) | 
37 | OC(c1ccccc1)(c1ccccc1)C1CCNCC1 | -22.6% [at 25.6 µM] (inactive) | 
38 | c1ccc(N2CCCC3(CCNCC3)C2)cc1 | inactive | 

Row | SMILES | activity, negative = inhibition | AC50
39 | CC(C)C[C@H]1C(=O)N2CCC[C@@H]2[C@@]2(O)O[C@](NC(=O)[C@@H]3C=C4c5cccc6[nH]cc(c56)C[C@@H]4N(C)C3)(C(C)C)C(=O)N12 | -20.9% [at 25.6 µM] (inactive) | 
40 | CC(C)C(=O)N1C2CCC1CC(O)(c1ccc(F)cc1)C2 (stereo unspecified) | -8.36% (inactive) | 
41 | C[C@@]12CC[C@@H]3[C@H](CCC4=CC(=O)CC[C@]43C)[C@@H]1CC[C@@H]2C(=O)COS(=O)(=O)c1ccc(Br)cc1 | -18.3% [at 11.4 µM] (inactive) | 
42 | CC(C)(C)C(=O)CP(=O)(O)O | 9.42% [at 11.4 µM] (inactive) | 
43 | C[N+]1(C)CCO[C@](O)(c2ccc(-c3ccc([C@]4(O)C[N+](C)(C)CCO4)cc3)cc2)C1 | 10.5% [at 25.6 µM] (inactive) | 
44 | CCC(=Nc1cc(OC)ccc1OC)c1c(O)[nH]c(=O)[nH]c1=O | -27.4% (inactive) | 
45 | C[C@]1(C(=O)O)[C@@H]2CC[C@@H](O2)[C@@]1(C)C(=O)O | 25.2% (inactive) | 
46 | CN1CC[C@@]2(CCCN(C(=O)c3csnn3)C2)C1 | -15.5% (inactive) | 
47 | Cc1c(OCC(F)(F)F)ccnc1CS(=O)c1nc2ccccc2[nH]1 (stereo unspecified) | -13.7% [at 25.6 µM] (inactive) | 
48 | O=C(/C=C\c1ccc(Cl)cc1)N[C@@]12CCC(=O)[C@@H]3Oc4c(O)ccc5c4[C@@]31CCN(CC1CC1)[C@@H]2C5 |  | 15.8 µM (active)
49 | CCN(CC)CCO[C@H]1CC[C@@]2(C)C(=CC[C@@H]3[C@H]2CC[C@]2(C)C(=O)CC[C@H]32)C1 | -1.59% (inactive) | 
50 | COC(=O)C1(C)C=C2C(=C(C)C(=O)C2C)CN1 (stereo unspecified) | -24.9% (inactive) | 
51 | C[C@@H](Cc1ccccc1)NCCC(c1ccccc1)c1ccccc1 | -14.2% [at 25.6 µM] (inactive) | 
52 | O[C@H](CN1CC1)[C@@H](O)CN1CC1 | 4% [at 11.4 µM] (inactive) | 
53 | COc1cc2c(cc1OC)[C@@H]1C(=O)c3ccc4c(c3O[C@@H]1CO2)C=CC(C)(C)O4 | -28% (inactive) | 
54 | CC(C)C[C@H](NC(=O)N1CCCCCC1)C(=O)N[C@H](Cc1cn(C)c2ccccc12)C(=O)N[C@H](Cc1ccccn1)C(=O)O |  | 6.31 µM (active)
55 | c1ccc2c(c1)[I+]c1ccccc1-2 |  | 1 µM (active) and 100 nM (active)
56 | CCCCc1nc2ccccc2c(=O)n1-c1ccccc1[N+](=O)[O-] |  | 11.2 µM (active)
